Reference: publication PMC5540273 (PLoS ONE, 2017)

Columns and labels:
Details in all cases: concentration: 1 μM, replicates: in singlicate; n = 1
[1] = system: T1, AMPK-alpha1
T1 construct: gene PRKAA1

[2] = system: T2, AMPK-alpha2
T2 construct: gene PRKAA2

[3] = system: ANKK1
[4] = system: T3, ARK5
T3 construct: gene NUAK1

[5] = system: T4, ASK1
T4 construct: gene MAP3K5

[6] = system: T5, ASK2
T5 construct: gene MAP3K6

[7] = system: AURKA
[8] = system: AURKB
[9] = system: AURKC
[10] = system: AXL
[11] = system: T6, BIKE
T6 construct: gene BMP2K

[12] = system: BLK
[13] = system: BMPR1A
[14] = system: BMPR1B
[15] = system: BMPR2
[16] = system: BMX
[17] = system: BRAF
[18] = system: T7, BRK
T7 construct: gene PTK6

[19] = system: BRSK1
[20] = system: BRSK2
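Also: KINOMEscan kinase panel screen.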

SMILES | %Inh [1] [%] | %Inh [2] [%] | %Inh [3] [%] | %Inh [4] [%] | %Inh [5] [%] | %Inh [6] [%] | %Inh [7] [%] | %Inh [8] [%] | %Inh [9] [%] | %Inh [10] [%] | %Inh [11] [%] | %Inh [12] [%] | %Inh [13] [%] | %Inh [14] [%] | %Inh [15] [%] | %Inh [16] [%] | %Inh [17] [%] | %Inh [18] [%] | %Inh [19] [%] | %Inh [20] [%]
O=C1NC(=O)C(c2ccc(Cl)cc2)=C1Nc1ccc(O)cc1 [SB-340867] | 0 | 0 | 0 | 0 | 0 | 0 | 0 | 9 | 0 | 18 | 4 | 0 | 0 | 0 | 0 | 21 | 0 | 0 | 0 | 0
Cc1cccc2c(-c3ccncn3)c(-c3ccc(F)cc3)nn12 [GW515532] | 3 | 16 | 0 | 0 | 0 | 0 | 0 | 0 | 18 | 10 | 10 | 33 | 0 | 0 | 0 | 0 | 22 | 0 | 6 | 10
Cn1cnc2c(N)ncnc21 [SKF-97623] | 5 | 0 | 0 | 0 | 0 | 0 | 5 | 0 | 0 | 10 | 0 | 0 | 0 | 0 | 0 | 0 | 0 | 0 | 24 | 0
O=C(Nc1n[nH]c2nc(-c3ccco3)c(Br)cc12)C1CCN(Cc2ccccc2)C1.O=C(O)[C@H](O)[C@@H](O)C(=O)O (stereo not shown) [SB-742034] | 9 | 0 | 11 | 0 | 13 | 17 | 34 | 17 | 7 | 13 | 0 | 0 | 32 | 10 | 16 | 0 | 0 | 9 | 18 | 37
Cc1ccccc1Cn1ccn2c(=O)cc(N3CCOCC3)nc12 [GSK2269905] | 0 | 1 | 10 | 5 | 0 | 0 | 0 | 30 | 0 | 9 | 16 | 10 | 0 | 0 | 0 | 3 | 0 | 22 | 0 | 98.6
COC(=O)c1cccc(NC(=O)NC2CCN(c3ccnc(Nc4ccc(OC)cc4)n3)C2)c1 (stereo not shown) [GSK1379746] | 0 | 0 | 0 | 31 | 22 | 0 | 10 | 25 | 28 | 0 | 6 | 0 | 9 | 0 | 26 | 3 | 7 | 28 | 0 | 0
COc1ccc(-c2coc3ccc(-c4nnc(C)o4)cc23)cc1 | 0 | 3 | 0 | 0 | 0 | 10 | 0 | 18 | 0 | 0 | 0 | 3 | 18 | 0 | 0 | 0 | 0 | 0 | 0 | 100
COc1ccc(Nc2nccc(-c3ccc(NC(=O)c4cc5cc(F)ccc5[nH]4)cc3)n2)cc1 [GSK1229496] | 0 | 0 | 0 | 0 | 2 | 0 | 0 | 5 | 0 | 0 | 33 | 0 | 0 | 0 | 21 | 16 | 0 | 16 | 0 | 0
COc1ccc(CSc2nnc(-c3ccc4nccn4c3)o2)cc1C(F)(F)F | 3 | 9 | 0 | 9 | 0 | 44 | 0 | 22 | 15 | 20 | 18 | 1 | 0 | 21 | 3 | 0 | 9 | 0 | 14 | 3
Nc1ncnc2occ(-c3ccc4c(c3)CCN4C(=O)Cc3cc(F)ccc3F)c12 [GSK2645446] | 4 | 0 | 3 | 12 | 0 | 0 | 0 | 48 | 40 | 34 | 17 | 14 | 0 | 0 | 8 | 12 | 4 | 8 | 12 | 0
O=c1cc(N2CCOCC2)nc2n(Cc3cccc(Cl)c3Cl)c3ccccc3n12 [GSK2299009] | 5 | 16 | 6 | 0 | 2 | 0 | 17 | 7 | 46 | 59 | 38 | 50 | 2 | 0 | 0 | 1 | 0 | 17 | 8 | 22
